Reference: the supplement of paper PMC9135407
Where a name gives a salt, the structure may show the parent alone.

system: primary human hepatic stellate cells (donor 1); assay: ACTA2 mRNA fold change vs DMSO (normalised to PSMB2); higher = more ACTA2 expression; conditions: 48 h
Protocol: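 Secondary qRT-PCR screen in primary human HSCs (donor 1), 384-well plates, with compounds dispensed in quadruplicate and incubated for 48 h. Cells-to-CT lysates were used for multiplexed TaqMan qPCR of ACTA2 or COL1A1 with PSMB2 as reference. Fold changes versus DMSO come from a linear model (Ct_gene ~ Ct_PSMB2 + plate + chemical). A hit is defined as COL1A1 and ACTA2 FC <0.5 (FDR <0.05) with PSMB2 between 0.2 and 2.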

Row | Compound | ACTA2 mRNA fold change
1 | C[C@@H]1CN(CCCn2c3ccccc3c3ccccc32)C[C@H](C)N1 [Rimcazole dihydrochloride] (33.3333 µM) | 0.0478
2 | NC(N)=NC(=O)c1nc(Cl)c(N2CCCCCC2)nc1N [5-(N,N-hexamethylene)amiloride] (33.3333 µM) | 0.0262
3 | C[C@@H](CN1CCC(n2c(=O)[nH]c3cc(Cl)ccc32)CC1)NC(=O)c1ccc2ccccc2c1 (33.3333 µM) | 0.045
4 | NC[C@@H]1O[C@H](C23CC4CC(CC(C4)C2)C3)Cc2c1ccc(O)c2O (33.3333 µM) | 0.309
5 | NC1(c2ccc(-c3nc4ccn5c(=O)[nH]nc5c4cc3-c3ccccc3)cc2)CCC1 (11.1 µM) | 0.33
6 | CNCCCC1c2ccccc2C=Cc2ccccc21 [Protryptyline hydrochloride] (22.2333 µM) | 0.577
7 | CNCc1ccc(-c2[nH]c3cc(F)cc4c3c2CCNC4=O)cc1 (33.3333 µM) | 0.864
8 | COc1ccccc1OCCNCC(O)COc1cccc2[nH]c3ccccc3c12 (stereo not given) [Carvedilol] (33.3333 µM) | 0.0773
9 | CCN1CCC(n2cc(CNc3cc(Cl)c4ncc(C#N)c(Nc5ccc(F)c(Cl)c5)c4c3)nn2)CC1 (33.3333 µM) | 0.0712
10 | O=C(O[C@H]1CN2CCC1CC2)N1CCc2ccccc2[C@@H]1c1ccccc1 [Solifenacin succinate] (33.3333 µM) | 0.257
11 | O=C1NC(=O)/C(=C/c2ccc(-c3ccc(F)cc3O)o2)S1 (33.3333 µM) | 0.0492
12 | CN1CCN2c3ccccc3Cc3ccccc3C2C1 (stereo not given) [Mianserin hcl] (25.2333 µM) | 0.899
13 | CC(/C=C/C(=O)NO)=C\[C@@H](C)C(=O)c1ccc(N(C)C)cc1 [Trichostatin A] (3.33333 µM) | 0.0381
14 | CNCc1ccc(-c2cc(-c3nc(-c4ccc(S(=O)(=O)C(C)C)cc4)cnc3N)on2)cc1 (11.1 µM) | 0.0206
15 | CCC/C=C\C=C/C(=O)N[C@@H](CC(N)=O)C(=O)NC(CC(N)=O)C(=O)N[C@@H](C(=O)N[C@H](CCCN)C(=O)N[C@@H](C(=O)N[C@@H](C(=O)N[C@@H](C(=O)N[C@H](C(=O)N[C@@H](Cc1ccccc1)C(=O)N[C@H](CCCN)C(=O)NC(C(=O)N[C@H](C(=O)NC(C(=O)NCC(=O)N[C@@H](CC(C)C)C(=O)N[C@H](C)C(=O)NC(C(=O)O)C1CCC(O)C(Cl)C1)C1CCC(O)CC1)[C@H](C)O)C1CCC(O)CC1)[C@H](C)O)C1CCC(O)CC1)C1CCC(O)CC1)[C@H](C)O)C1CCC(O)CC1 (stereo not given in full) (33.3333 µM) | 0.502
16 | O=C(Nc1cc(C(F)(F)F)cc(C(F)(F)F)c1)c1cc(Cl)ccc1O (33.3333 µM) | 0.0138
17 | CNC(=O)[C@@H](Cc1ccccc1)N(C)C(=O)[C@@H](Cc1ccc2ccccc2c1)N(C)C(=O)/C=C/CC(C)(C)N [Tabimorelin] (33.3333 µM) | 0.46
18 | CCCCCCCCc1ccc(CCC(N)(CO)CO)cc1 [Fingolimod (FTY720) HCl] (11.1 µM) | 0.301
19 | Clc1ccc(C2(c3ccc(-c4cn[nH]c4)cc3)CCNCC2)cc1 (33.3333 µM) | 0.0459
20 | Cc1cc(C(=O)Nc2cc(Nc3ccc4c(/C=C/c5ccccn5)n[nH]c4c3)ccc2F)n(C)n1 (33.3333 µM) | 0.469

Row | Compound | ACTA2 mRNA fold change
21 | NS(=O)(=O)C#Cc1ccccc1 [Pifithrin->m] (33.3333 µM) | 0.0598
22 | O=C(c1ccc(/C=C/c2n[nH]c3ccccc23)cc1)N1CCNCC1 (33.3333 µM) | 0.0375
23 | CCCCCCCCCCCCC/C=C/[C@@H](O)[C@H](CO)N(C)C [N,N-Dimethylsphingosine] (3.33333 µM) | 0.651
24 | Clc1ccccc1CNCC1CCC(CNCc2ccccc2Cl)CC1 (stereo not given) (33.3333 µM) | 0.0214
25 | CN1CCC(NC(=O)c2cc(-c3c(O)cc(O)cc3Oc3ccc([N+](=O)[O-])cc3)on2)CC1 (33.3333 µM) | 1.25
26 | Cc1ccc(NC(=O)C(C)C)cc1C1CCN(Cc2ccc(Oc3ccc(F)c(F)c3)cc2)CC1 (33.3333 µM) | 0.0197
27 | CCN(CC)CC#CCOC(=O)C(O)(c1ccccc1)C1CCCCC1 (stereo not given) [Oxybutynin chloride] (16.9333 µM) | 1.09
28 | CCCSc1ccc2[nH]c(NC(=O)OC)nc2c1 [Albendazole] (33.3333 µM) | 0.173
29 | Cc1ccc(NC(=O)c2ccc(CN3CCN(C)CC3)cc2)cc1Nc1nc(-c2cccnc2)cs1 [Masitinib (AB1010, Masivet)] (6.66667 µM) | 0.706
30 | O=C1Nc2ccccc2/C1=C1/Nc2ccccc2C1=O [Indirubin] (63.5333 µM) | 1.06
31 | CN1CCCN(C(c2ccccc2)c2ccc(Cl)cc2)CC1 (stereo not given) [Homochlorcyclizine dihydrochloride] (33.3333 µM) | 0.0102
32 | COc1ccc(NS(=O)(=O)c2sc3ccc(Cl)cc3c2C)cc1N1CCNCC1 (33.3333 µM) | 0.0163
33 | Cc1nc2ccc(-n3ncc(C(=O)c4cc5ccccc5[nH]4)c3N)cc2[nH]1 (33.3333 µM) | 0.785
34 | Cc1cccc(Nc2nc(-c3ccncc3)cs2)c1 (11.1 µM) | 1.07
35 | O=S(=O)(NCCNC/C=C/c1ccc(Br)cc1)c1cccc2cnccc12 [H-89, Dihydrochloride] (11.1 µM) | 1.09
36 | C[C@]12CC[C@H](O)CC1=CC[C@@H]1[C@@H]2CC[C@]2(C)C(n3cnc4ccccc43)=CC[C@@H]12 [Galeterone] (33.3333 µM) | 0.0205
37 | Cc1[nH]c(/C=C2\C(=O)Nc3ccc(S(=O)(=O)N(C)c4cccc(Cl)c4)cc32)c(C)c1C(=O)N1CCN(C)CC1 (33.3333 µM) | 0.425
38 | CC[C@@H]1C(=O)N(C)c2cnc(Nc3ccc(C(=O)NC4CCN(C)CC4)cc3OC)nc2N1C1CCCC1 (33.3333 µM) | 0.158
39 | CN1CCC(CNc2ccc3ncc(-c4cccc(OC(F)(F)F)c4)n3n2)CC1 (6.66667 µM) | 1.23
40 | Cn1cc(CNCC2CCN(c3ncc(C(=O)NO)cn3)CC2)c2ccccc21 [Quisinostat] (33.3333 µM) | 0.00604
